# Assay results published in publication PMC11006913.
# Positions count from the first letter of the chain named.
# Key:
# Assay in all cases: PBM; 200 nM protein, PBS
# Conditions in all cases: dsDNA, one strand shown
# HOXB4 [1] = target: HOXB4 (Homo sapiens, UniProt P17483 148-234)
# HOXB9 = HOXB9 (Homo sapiens, UniProt P17482 171-250, T197M)
# HOXB4 [2] = target: HOXB4 (Homo sapiens, UniProt P17483 148-234, V174I)
# VENTX [3] = target: T1, VENTX (Homo sapiens, UniProt O95231 78-163, R121Q)
# T1 sequence: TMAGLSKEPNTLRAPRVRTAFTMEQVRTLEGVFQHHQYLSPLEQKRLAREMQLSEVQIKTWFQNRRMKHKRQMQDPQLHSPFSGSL
# HOXA4 [4] = target: HOXA4 (Homo sapiens, UniProt Q00056 201-287, W262R)
# HOXA4 (Homo sapiens, UniProt Q00056 201-287, W262R), sequence (Q00056 201-287 W262R): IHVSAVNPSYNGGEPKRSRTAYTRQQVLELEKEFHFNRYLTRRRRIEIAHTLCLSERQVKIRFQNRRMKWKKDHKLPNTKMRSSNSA
# VENTX [5] = target: T2, VENTX (Homo sapiens, UniProt O95231 78-163, Y115F)
# T2 sequence: T1 sequence with Y38F, Q44R
# HOXA2 [6] = target: HOXA2 (Homo sapiens, UniProt O43364 129-215, R185T)
# HOXA2 (Homo sapiens, UniProt O43364 129-215, R185T), sequence (O43364 129-215 R185T): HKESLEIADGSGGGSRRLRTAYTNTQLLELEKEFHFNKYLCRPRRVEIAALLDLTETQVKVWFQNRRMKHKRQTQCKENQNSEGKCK
# HOXA4 [7] = target: HOXA4 (Homo sapiens, UniProt Q00056 201-287, R217L)
# HOXA4 (Homo sapiens, UniProt Q00056 201-287, R217L), sequence (Q00056 201-287 R217L): as the sequence (Q00056 201-287 W262R) above, with R17L, R62W counted along it
# HOXA2 [8] = target: HOXA2 (Homo sapiens, UniProt O43364 129-215, R185K)
# HOXA2 (Homo sapiens, UniProt O43364 129-215, R185K), sequence (O43364 129-215 R185K): as the sequence (O43364 129-215 R185T) above, with T57K counted along it
# HOXA4 [9] = target: HOXA4 (Homo sapiens, UniProt Q00056 201-287)
# HOXA4 (Homo sapiens, UniProt Q00056 201-287), sequence (Q00056 201-287): as the sequence (Q00056 201-287 W262R) above, with R62W counted along it
# VAX1 [10] = target: VAX1 (Homo sapiens, UniProt Q5SQQ9 86-172)
# VAX1 (Homo sapiens, UniProt Q5SQQ9 86-172), sequence (Q5SQQ9 86-172): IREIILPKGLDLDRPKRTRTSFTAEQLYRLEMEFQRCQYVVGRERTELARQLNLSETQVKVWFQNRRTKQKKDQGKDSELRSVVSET
# VAX1 [11] = target: VAX1 (Homo sapiens, UniProt Q5SQQ9 86-172, T142I)
# VAX1 (Homo sapiens, UniProt Q5SQQ9 86-172, T142I), sequence (Q5SQQ9 86-172 T142I): as the sequence (Q5SQQ9 86-172) above, with T57I counted along it
# HOXA2 [12] = target: HOXA2 (Homo sapiens, UniProt O43364 129-215, Y150S)
# HOXA2 (Homo sapiens, UniProt O43364 129-215, Y150S), sequence (O43364 129-215 Y150S): as the sequence (O43364 129-215 R185T) above, with Y22S, T57R counted along it
# HOXA4 [13] = target: HOXA4 (Homo sapiens, UniProt Q00056 201-287, W262F)
# HOXA4 (Homo sapiens, UniProt Q00056 201-287, W262F), sequence (Q00056 201-287 W262F): as the sequence (Q00056 201-287 W262R) above, with R62F counted along it
# HOXA2 [14] = target: HOXA2 (Homo sapiens, UniProt O43364 129-215)
# HOXA2 (Homo sapiens, UniProt O43364 129-215), sequence (O43364 129-215): as the sequence (O43364 129-215 R185T) above, with T57R counted along it
# VAX1 [15] = target: VAX1 (Homo sapiens, UniProt Q5SQQ9 86-172, K157R)
# VAX1 (Homo sapiens, UniProt Q5SQQ9 86-172, K157R), sequence (Q5SQQ9 86-172 K157R): as the sequence (Q5SQQ9 86-172) above, with K72R counted along it
# HOXB4 (Homo sapiens, UniProt P17483 148-234), sequence (P17483 148-234): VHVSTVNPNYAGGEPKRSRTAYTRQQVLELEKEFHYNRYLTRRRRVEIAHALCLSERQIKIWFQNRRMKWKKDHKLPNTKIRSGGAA
# HOXB4 (Homo sapiens, UniProt P17483 148-234, V174I), sequence (P17483 148-234 V174I): as the sequence (P17483 148-234) above, with V27I counted along it
# HOXB9, sequence (P17482 171-250 T197M): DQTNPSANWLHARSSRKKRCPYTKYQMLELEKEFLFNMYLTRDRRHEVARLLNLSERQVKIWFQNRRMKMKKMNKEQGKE
sequence,measurement,setting,value
CCGCCTAG,binding signal,HOXB4 [1],"7.58 upbm affinity estimate (log intensity, higher = more binding, comparable within an allelic series)"
same,binding signal,HOXB9,"8.4 upbm affinity estimate (log intensity, higher = more binding, comparable within an allelic series)"
same,binding signal,HOXB4 [2],"7.95 upbm affinity estimate (log intensity, higher = more binding, comparable within an allelic series)"
CTTAATGA,binding signal,HOXB4 [1],"13.3 upbm affinity estimate (log intensity, higher = more binding, comparable within an allelic series)"
same,binding signal,VENTX [3],"11.8 upbm affinity estimate (log intensity, higher = more binding, comparable within an allelic series)"
same,binding signal,HOXA4 [4],"10.7 upbm affinity estimate (log intensity, higher = more binding, comparable within an allelic series)"
same,binding signal,VENTX [5],"11.7 upbm affinity estimate (log intensity, higher = more binding, comparable within an allelic series)"
same,binding signal,HOXA2 [6],"12.8 upbm affinity estimate (log intensity, higher = more binding, comparable within an allelic series)"
same,binding signal,HOXA4 [7],"12.5 upbm affinity estimate (log intensity, higher = more binding, comparable within an allelic series)"
same,binding signal,HOXB4 [2],"13.9 upbm affinity estimate (log intensity, higher = more binding, comparable within an allelic series)"
same,binding signal,HOXA2 [8],"13.4 upbm affinity estimate (log intensity, higher = more binding, comparable within an allelic series)"
same,binding signal,HOXA4 [9],"14 upbm affinity estimate (log intensity, higher = more binding, comparable within an allelic series)"
same,binding signal,VAX1 [10],"13.3 upbm affinity estimate (log intensity, higher = more binding, comparable within an allelic series)"
same,binding signal,VAX1 [11],"13.1 upbm affinity estimate (log intensity, higher = more binding, comparable within an allelic series)"
same,binding signal,HOXA2 [12],"10.8 upbm affinity estimate (log intensity, higher = more binding, comparable within an allelic series)"
same,binding signal,HOXA4 [13],"12.1 upbm affinity estimate (log intensity, higher = more binding, comparable within an allelic series)"
same,binding signal,HOXA2 [14],"12.7 upbm affinity estimate (log intensity, higher = more binding, comparable within an allelic series)"
same,binding signal,VAX1 [15],"13.1 upbm affinity estimate (log intensity, higher = more binding, comparable within an allelic series)"
CATCATTA,binding signal,HOXB4 [1],"13.4 upbm affinity estimate (log intensity, higher = more binding, comparable within an allelic series)"
same,binding signal,HOXA4 [4],"10.8 upbm affinity estimate (log intensity, higher = more binding, comparable within an allelic series)"
same,binding signal,HOXA2 [6],"12.5 upbm affinity estimate (log intensity, higher = more binding, comparable within an allelic series)"
same,binding signal,HOXA4 [7],"12.3 upbm affinity estimate (log intensity, higher = more binding, comparable within an allelic series)"
same,binding signal,HOXB4 [2],"14 upbm affinity estimate (log intensity, higher = more binding, comparable within an allelic series)"
same,binding signal,HOXA2 [8],"13.2 upbm affinity estimate (log intensity, higher = more binding, comparable within an allelic series)"
same,binding signal,HOXA4 [9],"14 upbm affinity estimate (log intensity, higher = more binding, comparable within an allelic series)"
same,binding signal,VAX1 [10],"12.9 upbm affinity estimate (log intensity, higher = more binding, comparable within an allelic series)"
same,binding signal,VAX1 [11],"12.8 upbm affinity estimate (log intensity, higher = more binding, comparable within an allelic series)"
same,binding signal,HOXA2 [12],"11 upbm affinity estimate (log intensity, higher = more binding, comparable within an allelic series)"
same,binding signal,HOXA4 [13],"11.8 upbm affinity estimate (log intensity, higher = more binding, comparable within an allelic series)"
same,binding signal,HOXA2 [14],"12.3 upbm affinity estimate (log intensity, higher = more binding, comparable within an allelic series)"
same,binding signal,VAX1 [15],"12.7 upbm affinity estimate (log intensity, higher = more binding, comparable within an allelic series)"
CGGCGGTC,binding signal,HOXB4 [1],"7.42 upbm affinity estimate (log intensity, higher = more binding, comparable within an allelic series)"
same,binding signal,HOXA4 [4],"9.72 upbm affinity estimate (log intensity, higher = more binding, comparable within an allelic series)"
same,binding signal,HOXA4 [7],"9.69 upbm affinity estimate (log intensity, higher = more binding, comparable within an allelic series)"
same,binding signal,HOXB4 [2],"7.32 upbm affinity estimate (log intensity, higher = more binding, comparable within an allelic series)"
same,binding signal,HOXA4 [9],"9.77 upbm affinity estimate (log intensity, higher = more binding, comparable within an allelic series)"
same,binding signal,HOXA4 [13],"9.76 upbm affinity estimate (log intensity, higher = more binding, comparable within an allelic series)"
AGGGGGGG,binding signal,HOXB4 [1],"7.37 upbm affinity estimate (log intensity, higher = more binding, comparable within an allelic series)"
same,binding signal,HOXB4 [2],"7.23 upbm affinity estimate (log intensity, higher = more binding, comparable within an allelic series)"
CGGGGGTC,binding signal,HOXB4 [1],"7.85 upbm affinity estimate (log intensity, higher = more binding, comparable within an allelic series)"
same,binding signal,HOXB4 [2],"7.45 upbm affinity estimate (log intensity, higher = more binding, comparable within an allelic series)"
CCTACCGC,binding signal,HOXB4 [1],"7.61 upbm affinity estimate (log intensity, higher = more binding, comparable within an allelic series)"
same,binding signal,HOXB4 [2],"7.56 upbm affinity estimate (log intensity, higher = more binding, comparable within an allelic series)"
CGGCAGAG,binding signal,HOXB4 [1],"7.39 upbm affinity estimate (log intensity, higher = more binding, comparable within an allelic series)"
same,binding signal,HOXB4 [2],"7.51 upbm affinity estimate (log intensity, higher = more binding, comparable within an allelic series)"
CCCTTGCG,binding signal,HOXB4 [1],"7.39 upbm affinity estimate (log intensity, higher = more binding, comparable within an allelic series)"
same,binding signal,HOXA4 [4],"9.76 upbm affinity estimate (log intensity, higher = more binding, comparable within an allelic series)"
same,binding signal,HOXA4 [7],"9.77 upbm affinity estimate (log intensity, higher = more binding, comparable within an allelic series)"
same,binding signal,HOXB4 [2],"7.32 upbm affinity estimate (log intensity, higher = more binding, comparable within an allelic series)"
same,binding signal,HOXA4 [9],"9.61 upbm affinity estimate (log intensity, higher = more binding, comparable within an allelic series)"
same,binding signal,HOXA4 [13],"9.81 upbm affinity estimate (log intensity, higher = more binding, comparable within an allelic series)"
